Reference: article PMC4336329 (PLoS ONE, 2015)
In all, about 310,000 compounds went through this assay and about 2,200 (0.71%) showed an effect of 50% or more. Effects have a minus sign here. Shown is part of a subset that was picked to be rich in strong results.

What follows are molecules tested against human ether-à-go-go-related gene (hERG) potassium channel (human, UniProt Q12809) (assay: primary screen, population patch clamp on CHO cells stably expressing hERG; higher = less effect of the substance).
Chain of human ether-à-go-go-related gene (hERG) potassium channel (Q12809 whole entry, looked up): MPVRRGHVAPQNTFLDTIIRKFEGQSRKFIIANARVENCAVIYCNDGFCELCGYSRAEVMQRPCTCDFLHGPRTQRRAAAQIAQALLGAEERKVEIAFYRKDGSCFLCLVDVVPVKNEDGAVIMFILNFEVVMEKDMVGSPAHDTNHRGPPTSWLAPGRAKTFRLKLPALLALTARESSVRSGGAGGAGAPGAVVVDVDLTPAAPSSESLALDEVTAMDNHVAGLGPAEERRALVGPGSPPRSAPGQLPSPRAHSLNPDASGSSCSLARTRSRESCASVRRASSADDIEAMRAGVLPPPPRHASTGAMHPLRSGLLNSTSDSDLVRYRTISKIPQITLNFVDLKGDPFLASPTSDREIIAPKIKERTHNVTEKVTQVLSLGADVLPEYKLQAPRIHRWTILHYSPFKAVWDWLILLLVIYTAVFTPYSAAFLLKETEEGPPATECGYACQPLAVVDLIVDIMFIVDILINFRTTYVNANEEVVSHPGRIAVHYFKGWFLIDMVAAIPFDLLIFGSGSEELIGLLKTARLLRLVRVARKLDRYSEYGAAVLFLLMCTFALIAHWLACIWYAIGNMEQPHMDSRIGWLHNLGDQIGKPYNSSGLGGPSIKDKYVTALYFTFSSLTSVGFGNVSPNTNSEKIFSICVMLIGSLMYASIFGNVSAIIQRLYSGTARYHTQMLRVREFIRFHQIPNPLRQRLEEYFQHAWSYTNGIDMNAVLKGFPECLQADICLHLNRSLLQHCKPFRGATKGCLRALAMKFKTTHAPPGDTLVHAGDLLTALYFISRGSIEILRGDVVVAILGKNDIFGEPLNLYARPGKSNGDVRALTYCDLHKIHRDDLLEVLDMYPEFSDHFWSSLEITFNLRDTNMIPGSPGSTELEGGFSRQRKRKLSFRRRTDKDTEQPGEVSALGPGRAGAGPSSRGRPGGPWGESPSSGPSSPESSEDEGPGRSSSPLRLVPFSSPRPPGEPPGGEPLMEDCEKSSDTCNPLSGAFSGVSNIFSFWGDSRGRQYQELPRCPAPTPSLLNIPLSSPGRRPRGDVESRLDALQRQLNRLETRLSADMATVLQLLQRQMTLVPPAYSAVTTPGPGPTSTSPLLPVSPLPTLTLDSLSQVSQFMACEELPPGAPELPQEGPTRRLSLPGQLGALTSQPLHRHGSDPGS

Compound | hERG current change (%, negative = inhibition) at 1uM [%]
c1ccc(Cc2noc(CN3CCN(C4CCc5ccccc5C4)CC3)n2)cc1 (stereo not drawn) | -76.1
COc1ccc(N2CCN(C(=O)c3cc(=O)c4cc(Cl)ccc4o3)CC2)cc1 | -81.5
CN(C)CCCN(C(=O)c1sc2ccccc2c1Cl)c1nc2c(F)cccc2s1.Cl | 8.6
Cc1ccc(NC(=O)NCCCCc2ccccc2)cc1 | 14.4
O=C(Nc1ccccc1Cl)c1ccc(S(=O)(=O)NCC2CCCO2)cc1 (stereo not drawn) | -7.62
Cc1ccc(Cn2nnnc2CN2CCC(c3nc4ccc(Cl)cc4[nH]3)CC2)cc1 | 4.97
CCOC(=O)Nc1c(C(=O)OC)[nH]c2cc(OC)ccc12 | -3.1
COc1ccccc1NC(=O)/C=C1\SCC(=O)N1C | 2.4
O=C(CCl)NN=C(c1ccccc1)c1ccccc1 | 5.28
COc1ccc(-c2coc3c(CN4CCCCC4C)c(O)ccc3c2=O)cc1 (stereo not drawn) | 7.15
c1ccc(-c2nc(NCCCN3CCOCC3)c3ccccc3n2)cc1 | 3.18
COc1ccc(OC)c(CN2CCC(CO)(CCOc3ccccc3)CC2)c1 | -30
OCCC1CN(Cc2cccn2-c2nccs2)CCN1Cc1ccc(F)c(F)c1 (stereo not drawn) | -85
CC(=O)c1c(C)nn(CCC(=O)O)c1C | 12.2
CN(C)C(=O)/C(=C/c1ccc(-c2cccc([N+](=O)[O-])c2)o1)NC(=O)c1ccccc1 | 5.68
CCOC(=O)C1CCN(S(=O)(=O)c2ccc3oc(=O)ccc3c2)CC1 | -78.2
O=C(CCNS(=O)(=O)c1cccc2nsnc12)Nc1ccc2c(c1)OCCO2 | 12
Cc1ccc(OCc2nnc(NC(=O)c3ccco3)s2)c(C)c1 | 17.8
COc1ccc(CN(C)S(=O)(=O)c2nnc(NC(=O)c3cccc(F)c3)s2)cc1OC | 6.86
COc1ccc(CNC(=O)C2(CC3CC(c4ccccc4)=NO3)CCN(C(=O)Cc3ccc(F)cc3)CC2)cc1 (stereo not drawn) | 12.8
CC1(C)CC(c2nc(-c3ccc([N+](=O)[O-])cc3)cs2)CCO1 (stereo not drawn) | 9.08

Compound | hERG current change (%, negative = inhibition) at 1uM [%]
Nc1nc(SCC(=O)c2ccc([N+](=O)[O-])cc2)n[nH]1 | 1.72
NC(=NCCc1ccc(Cl)cc1)NS(=O)(=O)c1ccccc1 | 9.74
CCOc1ccc(S(=O)(=O)N(CC(=O)NCc2ccncc2)c2ccc(C)cc2)cc1 | -14.6
CC1C(=O)N2CCCc3cc(NC(=O)C(=O)NCc4ccccn4)cc1c32 (stereo not drawn) | 8.33
N#Cc1cccc(Nc2c3c(nc4ccccc24)CCCC3)c1 | -60.5
CCN1CCN(c2nc(Nc3ccc(OC)cc3)nc(N)c2[N+](=O)[O-])CC1 | 1.06
O=C(NNC(=S)Nc1ccccc1)c1ccc(O)cc1 | 15.2
CCOC(=O)c1[nH]c2ccc(F)cc2c1NC(=O)CN1CCN(C/C=C/c2ccccc2)CC1 | -77.3
C=CCNC(=O)CN1CCC(n2nnc3cc(C(F)(F)F)ccc32)CC1 | -0.772
CCNC(=O)Nc1nc2ccccc2s1 | 8.72
CCC(Sc1nc(N)c(NC(=O)c2ccc(OC)c(OC)c2)c(=O)[nH]1)C(=O)OC (stereo not drawn) | -5.41
CCOC(=O)c1oc2ccccc2c1CN1CCCCC1.Cl | -9.66
COc1ccc(OC)c(CN2CCN(CC(=O)Nc3ccccc3C(=O)NC3CC3)CC2)c1 | -87.6
CCCc1cc(=O)oc2c(C)c(OCC(=O)NCCCn3ccnc3)ccc12 | -70
OC(COc1ccccc1)Cn1c2ccccc2c2ccccc21 (stereo not drawn) | 8.25
COc1ccc(CN(C)CC2CCCN(CCc3ccc(Cl)cc3)C2)cc1OC (stereo not drawn) | -78.2
O=C(NC1CC2CCCC(C1)N2S(=O)(=O)c1ccccc1)c1ccccc1 (stereo not drawn) | -9.46
CCc1ccc2[nH]c(=O)c(CN(CCN3CCCC3)C(=O)NC3CCCCC3)cc2c1 | -8.52
COc1ccc(N2CCN(C(=O)C3CCCN(S(=O)(=O)c4ccc(F)cc4)C3)CC2)cc1 (stereo not drawn) | -7.16
CN(C)CCCNC(=O)/C(=C\c1ccc(-c2ccc(Br)cc2)o1)NC(=O)c1ccccc1 | -82
Fc1cccc(Cl)c1Cn1nnc2c(N3CCC4(CC3)OCCO4)ncnc21 | 13.7
